The values that follow come from PubChem BioAssay (EPA / NIEHS).

Inconclusive results are not listed. Activity calls are given as the source filed them. Rule for the calls: active = hit-call score of the fitted dose curve at least 0.9, where 1 is the maximum; inconclusive = response in the unintended direction; inactive = score below 0.9.

human Peroxisome Proliferator-activated Receptor alpha (PPARa), PPARA (gene 5465), sequence (Q07869 whole entry, looked up): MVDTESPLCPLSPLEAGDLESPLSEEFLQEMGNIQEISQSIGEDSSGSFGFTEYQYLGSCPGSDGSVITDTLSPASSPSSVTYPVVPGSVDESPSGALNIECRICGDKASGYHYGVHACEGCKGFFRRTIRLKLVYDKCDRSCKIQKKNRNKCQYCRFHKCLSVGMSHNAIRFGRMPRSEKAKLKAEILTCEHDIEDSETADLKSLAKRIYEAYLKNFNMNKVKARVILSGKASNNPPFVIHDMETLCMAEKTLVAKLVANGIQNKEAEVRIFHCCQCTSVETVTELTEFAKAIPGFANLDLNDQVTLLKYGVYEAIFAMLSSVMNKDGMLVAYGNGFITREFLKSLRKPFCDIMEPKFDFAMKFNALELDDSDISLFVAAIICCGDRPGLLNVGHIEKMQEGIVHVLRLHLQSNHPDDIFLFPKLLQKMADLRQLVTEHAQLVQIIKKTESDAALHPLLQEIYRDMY

The target of this test is human Peroxisome Proliferator-activated Receptor alpha (PPARa), PPARA (gene 5465) (UniProt Q07869). The experiment in a line: ATG_PPARa_TRANS: Attagene TRANS-FACTORIAL HepG2 Assay for human Peroxisome Proliferator-activated Receptor alpha (PPARa) (AID 2283001).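 For AC50: potency for gain of reporter signal over DMSO so agonist or activator.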 The protocol:
ATG_TRANS is a cell-based, multiplexed-readout assay that uses HepG2, a human liver cell line, with measurements taken at 24 hours after chemical dosing in a 24-well plate.ATG_PPARa_TRANS is one of 30 assay component(s) measured or calculated from the ATG_TRANS assay. It is designed to make measurements of mRNA induction, a form of inducible reporter, as detected with fluorescence intensity signals by Reverse transcription polymerase chain reaction (RT-PCR) and Capillary electrophoresis technology.Data from the assay component ATG_PPARa_TRANS was analyzed into 1 assay endpoint. This assay endpoint, ATG_PPARa_TRANS, was analyzed in the positive analysis fitting direction relative to DMSO as the negative control and baseline of activity. Using a type of inducible reporter, measures of mRNA for gain-of-signal activity can be used to understand the reporter gene at the transcription factor-level as they relate to the gene PPARA. Furthermore, this assay endpoint can be referred to as a primary readout, because this assay has produced multiple assay endpoints where this one serves a reporter gene function. To generalize the intended target to other relatable targets, this assay endpoint is annotated to the nuclear receptor intended target family, where the subfamily is non-steroidal.
Human liver HepG2 cells are transiently transfected with multiple reporter transcription units (MRTUs) in 6-well plates using FuGene 6 reagent (Roche; 3 ml FuGene/1 mg DNA). The MRTU constructs are regulated by a cis-regulating element (promoter). […] A major difference between the CIS and TRANS system is that in CIS activities of endogenous TFs are measured, whereas the TRANS assay evaluates changes in activities of exogenous, chimeric NR-Gal4 proteins. […] At the end of 24 hour incubation, total RNA was isolated using TriZol reagent (Invitrogen). The isolated RNA is then reverse-transcribed using oligo(dT) primer and Mo-MLV reverse transcriptase (Invitrogen) with DNAse I (Ambion) treatment for 30 min. The one-tenth of the produced cDNA was amplified by PCR using Taq DNA polymerase (Invitrogen) and two reporter sequence-specific primers. The PCR products were fluorescently labeled by primer extension with 6-arboxyfluorescein (6-FAM) 5'-labeled reporter sequence-specific primer (2 min at 95 C, 20 s at 68 C and 10 min at 72 C) and these products were digested with 5U of HpaI (New England Biolabs) for 2h at 37 C. The fragments were purified using Qiaquick PCR columns (Qiagen), analyzed on an ABI 3130xL genetic analyzer (Applied Biosystems) with peak positions identified by using a set of X-rhodamine (ROX)-labeled MapMarker1000 molecular weight standards (BioVentures). The raw capillary electrophoresis data was processed using Attagraph software (Attagene).
As to `N#Cc1cccnc1`, the outcome was inactive.
Same read-out and setting: under `c1ccc2c(c1)Oc1ccccc1O2` stands “inactive”; under `NC(=O)CCl`, “inactive”; under `Oc1cc(Cl)c(Cl)cc1Cl`, “inactive”.
The same measure, in the same setting: the same measure for `Brc1c(Br)c(Br)c(Oc2c(Br)c(Br)c(Br)c(Br)c2Br)c(Br)c1Br`: “inactive”.
For `CCCCCCCCCCCCCCC(Br)C(=O)O` (stereo not given), the AC50 – broadly, the concentration giving half of the maximal activity seen – was 1.44 µM (active).
On to `CCCCCCCCCCCCBr`, for which the result was inactive.
The same measure, in the same setting: the same measure for `CN(C)c1ccc(N=O)cc1`: “inactive”; for `N#CCCC(Br)(C#N)CBr` (stereo not given): “inactive”.
On to `Cc1cc(Cl)ccc1N`, for which the call was inactive.
In the case of `CCOC(=O)OC1=C(c2cc(C)ccc2C)C(=O)NC12CCC(OC)CC2` (stereo not given), the molecule was called inactive.
As for `Cc1cc(Cl)ccc1OC(C)C(=O)O` (stereo not given), the outcome was inactive.
Regarding `CCCCCCCCCCCCc1cccc(S(=O)(=O)O)c1`, the concentration at half-maximal activity (AC50) was 30 µM (active).
In the case of `Cc1cc(Cl)ccc1OCCCC(=O)O`, the molecule was called inactive.
Same read-out and setting: the same measure for `Cc1cc(Cl)ccc1O`: “inactive”; for `Nc1ccc(N)cc1`: “inactive”; for `OC[P+](CO)(CO)CO`: “inactive”.
Same read-out and setting: under `O=C(O)CC(O)(CC(=O)O)C(=O)O` stands “inactive”.
In the case of `O=C(O)c1cc(I)cc(I)c1I`, the half-maximal activity concentration (AC50) was 17.3 µM (active).
As to `CNC(=O)CSP(=O)(OC)OC`, the molecule was called inactive.
On the same count and under the same terms, under `CCCSP(=S)(OCC)Oc1ccc(Cl)cc1Cl` (stereo not given) stands “inactive”.
Same read-out and setting: under `C[N+](C)(C)Cc1ccccc1` stands “inactive”.
Still for that read-out and setting: the same measure for `CCCCCCCCBr`: “inactive”; for `O=NN1CCOCC1`: “inactive”.
`Nc1cccnc1`: the result was inactive.
Same read-out and setting: under `Cc1cc(C)cc(C)c1` stands “inactive”; under `O=C(NC(=O)c1c(F)cccc1F)Nc1cc(Cl)c(OC(F)(F)C(F)C(F)(F)F)cc1Cl` (stereo not given), “inactive”.
Same read-out and setting: the same measure for `CCOc1cc(C=O)ccc1O`: “inactive”; for `C[C@H]1C(=O)O[C@@H]2CCN3CC=C(COC(=O)[C@](C)(O)[C@]1(C)O)[C@H]23`: “inactive”.
Same read-out and setting: under `Cc1cccc(C)c1NC(=O)CN1CCCC1=O` stands “inactive”.
For the molecule `CCC[CH2][Sn]([CH2]CCC)([CH2]CCC)[CH2]CCC`, the result was inactive.
`O=C1C=CC(=O)c2ccccc21`: the result was inactive.
Same read-out and setting: under `CCCCOC(C)=O` stands “inactive”; under `Cc1cccc(N=Nc2ccc(N(C)C)cc2)c1`, “inactive”.
On the same count and under the same terms, under `c1cc[c]([Sb]([c]2ccccc2)[c]2ccccc2)cc1` stands “inactive”; under `COc1ccccc1N`, “inactive”; under `CN(C)[C@@H]1C(=O)C(C(N)=O)=C(O)[C@@]2(O)C(=O)C3=C(O)c4c(O)ccc(Cl)c4[C@@](C)(O)[C@H]3C[C@@H]12`, “inactive”.
For `CCNc1nc(NCC)nc(SC)n1`, the result was inactive.
For the molecule `CNC(=O)N(C)c1nc2ccccc2s1`, the call was inactive.
As for `Brc1ccc(Oc2c(Br)cc(Br)cc2Br)c(Br)c1`, the molecule was classed as inactive.
